Assay outcomes from PubChem.
This is a sample that favours compounds with a hit; in the whole collection about 27% have one here.
CYP2C19 activ: activators of human cytochrome P450 2C19; recombinant CYP2C19, luciferin-H EGE luminescence; hits give high values; 0 = fully inhibited enzyme, 1 = untreated enzyme; activation factor at 5 µM; 96,000 tested, under 10 active; P33261;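 active = activation factor of at least 2 at 5 µM in the primary screen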;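 also: 0 = wells with 2.5 mM tranylcypromine and 1 = vehicle-only wells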
sEH inh: soluble epoxide hydrolase (human) inhibition; recombinant human sEH enzymatic activity assay; inhibition, % at 2 µM; 0.34% of 91,000 active; AID 707; in the data active = inhibition above about 80%
Target sequence (P34913 whole entry, looked up): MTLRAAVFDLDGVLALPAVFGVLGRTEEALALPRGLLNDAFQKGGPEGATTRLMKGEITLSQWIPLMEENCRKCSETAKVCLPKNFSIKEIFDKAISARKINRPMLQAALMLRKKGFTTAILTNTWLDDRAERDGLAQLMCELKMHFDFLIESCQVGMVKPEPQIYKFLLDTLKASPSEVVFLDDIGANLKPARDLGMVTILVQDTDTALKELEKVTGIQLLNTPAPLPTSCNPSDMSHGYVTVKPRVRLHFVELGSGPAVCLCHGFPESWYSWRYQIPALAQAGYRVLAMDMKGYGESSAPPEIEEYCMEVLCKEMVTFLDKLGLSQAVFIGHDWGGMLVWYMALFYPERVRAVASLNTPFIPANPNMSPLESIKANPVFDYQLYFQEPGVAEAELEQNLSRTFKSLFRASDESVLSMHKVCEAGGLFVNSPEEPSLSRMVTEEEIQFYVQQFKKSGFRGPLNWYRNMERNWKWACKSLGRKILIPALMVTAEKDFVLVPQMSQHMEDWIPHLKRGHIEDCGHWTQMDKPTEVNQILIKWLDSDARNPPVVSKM
CYP2C19 inhib: inhibitors of human CYP2C19; P33261; CYP2C19 Supersomes, luciferin-H EGE luminescence, 30 min; inhibition, % at 5 µM; 21% of 96,000 active; AID 778;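 active = CYP2C19 inhibition above a set limit at 5 µM in the primary screen, cut at about 50% in these data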;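 also: plate controls were negative control wells for no effect and 2.5 mM tranylcypromine positive control for full effect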
CYP2C9 act: increases human cytochrome P450 2C9 activity. P11712. recombinant CYP2C9, luciferin-H conversion, luminescence; hits give high values; factor 1 = untreated enzyme, 0 = blocked. activation factor at 5 µM. 1.4% of 96,000 active. AID 1024;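 active = activation factor of 2 or more for CYP2C9 at a 5 µM dose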;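 also: 0 = sulfaphenazole-blocked wells and 1 = vehicle-only wells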
sEH act: increases human soluble epoxide hydrolase activity; P34913; purified human sEH enzymatic activity, activator screen; activation, % at 2 µM; 0.04% of 91,000 active; AID 717; in the data active = activation above about 37%
CYP2C9 inh: blocks human cytochrome P450 2C9; P11712; CYP2C9 Supersomes, luciferin-H conversion, luminescence; inhibition, % at 5 µM; 20% of 96,000 active; AID 777;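 active = blocking of liver enzyme CYP2C9 beyond about 50% at 5 µM, limit read from the data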
Numbers without * were called inactive; . = no result shown.

SMILES | CYP2C19 activ | sEH inh | CYP2C19 inhib | CYP2C9 act | sEH act | CYP2C9 inh
COc1ccc(S(=O)(=O)NC(CC(=O)N2CCC3(CC2)OCCO3)c2ccco2)cc1 (stereo not given) | 0.2 | 5.0 | 75.9* | 0.5 | -6.7 | 51.1*
CC1(C)CN=C(NCc2ccccc2Cl)S1 | 0.4 | -5.9 | 64.6* | 0.9 | 6.0 | 9.2
COc1ccc(CCC(=O)N2CCC3(CC2)OCCO3)cc1 | 0.2 | -2.1 | 75.4* | 0.9 | 3.5 | 6.3
Cn1c(O)c(/C=N/c2ccccn2)c(=O)n(C)c1=O | 1.1 | . | -10.0 | 1 | . | 3.1
Cc1cc(N2C(=O)C3CCCN3C2c2ccccc2)no1 (stereo not given) | 1.1 | . | -12.8 | 1.1 | . | -5.5
O=C(C1CC(c2ccc(F)cc2)=NO1)N1CCC2(CC1)OCCO2 (stereo not given) | 0.1 | 0.4 | 93.8* | 1.1 | -1.1 | -7.6
Cc1nn(Cc2ccccc2)c(C)c1C(=O)OCC(=O)NCc1ccco1 | 0.4 | -3.5 | 59.5* | 0.3 | -2.2 | 70.2*
N#CC1=C(N)Oc2c(c(=O)oc3ccccc23)C1c1cccnc1 (stereo not given) | 1.1 | . | -8.6 | 0.4 | . | 64.5*
Nc1ccccc1C(=O)c1ccccc1 | 0.8 | -8.3 | 23.9 | 1 | 12.2 | 4.2
O=C(Nc1ccc(Cl)cc1)O/N=C(\c1ccccc1)c1ccccn1 | 0.8 | 23.5 | 17.8 | 0.4 | -21.7 | 56.7*
CC(C)CCC1(CN2CCCC2=O)C(=O)NC(=O)NC1=O | . | -13.3 | . | . | 11.6 | .
Cc1nn(Cc2ccccc2Cl)c(Cl)c1C(=O)OCC(=O)NCc1ccco1 | 1 | 2.0 | -3.9 | 1 | -1.9 | -4.8
O=C(C1CC(c2ccc(Cl)c(Cl)c2)=NO1)N1CCC2(CC1)OCCO2 (stereo not given) | 0 | -9.5 | 95.7* | 1.8 | 15.1 | -84.2
CC(=O)c1ccc2c(c1)C1C(Cl)C(Sc3ccccc3[N+](=O)[O-])CC1C(c1ccccc1)N2 (stereo not given) | 0.6 | 20.6 | 43.9 | 0.3 | -17.7 | 73.5*
CC(Cc1ccccc1Sc1ccc(O)cc1)N(C)C (stereo not given) | 0.8 | -11.6 | 23.6 | 1.1 | 14.2 | -14.5
Cc1cc(NC(=O)COC(=O)c2c(C)nn(Cc3ccccc3Cl)c2Cl)no1 | 0.9 | 3.3 | 14.3 | 1 | -3.8 | -1.4
CC(=NCCC1=CCCCC1)c1c(O)[nH]c(=O)[nH]c1=O | 0.9 | -2.9 | 10.7 | 0.8 | 3.0 | 25.0
CN1C2CCC1CC(OC(=O)c1cc(Cl)cc(Cl)c1)C2 (stereo not given) | 0.9 | -6.9 | 10.2 | 1.1 | 5.9 | -8.7
COc1cccc(C2=NOC(C(=O)N3CCC4(CC3)OCCO4)C2)c1 (stereo not given) | 0.3 | 7.0 | 67.0* | 1 | -8.2 | -1.5
CCSP1(=S)N=C(N2CCOCC2)C(C#N)=C2CCCN21 (stereo not given) | 0.6 | -3.6 | 38.4 | 0.6 | 3.8 | 37.1
COc1ccc(S(=O)(=O)NC(CC(=O)N2CCC3(CC2)OCCO3)C(C)C)cc1 (stereo not given) | 0.8 | 9.8 | 20.9 | 0.9 | -11.8 | 14.7
Cc1cc(NC(=O)COC(=O)c2c(C)nn(Cc3ccccc3)c2C)no1 | 0.7 | 16.6 | 30.4 | 0.3 | -17.6 | 65.4*
CCOC(=O)C1SC2(C(F)F)CC1(O)c1c(c(OC)c3occc3c1OC)O2 (stereo not given) | 0 | 10.3 | 100.0* | 0 | -7.3 | 96.9*
CN1C(=O)C(Cc2ccc3c(c2)OCO3)C(=O)N(C)C1=O | 0.6 | 7.0 | 42.8 | 0.9 | -8.4 | 12.3
O=C(C1CCC(=O)N1Cc1ccc(F)cc1)N1CCC2(CC1)OCCO2 (stereo not given) | 0.7 | -24.0 | 27.1 | 0.8 | 20.8 | 19.3
CC1CCN(S(=O)(=O)c2ccc(NN=C(C#N)C#N)cc2)CC1 | 1 | 13.6 | 3.5 | 0.1 | -12.0 | 93.5*
Cc1nn(Cc2ccccc2)c(C)c1C(=O)OCC(=O)Nc1ccccc1SCC#N | 0.1 | 1.3 | 86.2* | 0 | -1.8 | 96.3*
CC(=O)Nc1ccccc1C(=O)OCc1ccc(C(=O)c2ccccc2)cc1 | 0.6 | -9.4 | 38.5 | 0.3 | 8.0 | 71.6*
CC1=[N+]([O-])C2(N)CCc3nonc3C2(O)C1 (stereo not given) | 1 | . | 2.5 | 1.1 | . | -5.1
